Structures are written as SMILES. Results filed as inconclusive are left out. Where a call stands in place of a potency, no number is given. The source made the active and inactive calls. Calls follow the shape of the dose curve; as a rule, active = well fitted cell-killing curve with a large enough effect in the repeat runs; inconclusive = weak or mixed curves; inactive = flat fitted curve, though single readings scatter.

This assay can be described thus: qHTS RealTime-Glo MT Cell Viability Assay in HepG2 cells - 24 hour (AID 1224867). Also: nearly all actives have a fitted effect of over 50% in size. The note with it: RealTime-Glo luminescence; series mostly up to 76.8 µM. From the text:
U.S. Tox21 Program National Center for Advancing Translational Sciences [NCATS] NIH Chemical Genomics Center [NCGC] U.S. Environmental Protection Agency [EPA] National Institutes of Environmental Health Sciences [NIEHS] National Toxicology Program [NTP] U.S. Food and Drug Administration [FDA] Tox21 Assay Overview: Measure of cell viability is critical in the cell-base assay. Analysis of cell viability is necessary for the characterization of cell responses to cytotoxic drugs and environmental stress. A RealTime-Glo MT Cell Viability Assay to monitor cell viability in real time of continues cell culture during 40 hours of compound treatment was used to screen Tox21 10K library compounds in HepG2 cells. The RealTime-Glo MT Cell Viability Assay is a nonlytic, homogeneous, bioluminescent method to measure cell viability in real time using a simple, plate-based method. The assay involves adding NanoLuc luciferase and a cell-permeant prosubstrate to cells in culture. Viable cells reduce the proprietary prosubstrate to generate a substrate for NanoLuc luciferase. This substrate diffuses from cells into the surrounding culture medium, where it is rapidly used by the NanoLuc Enzyme to produce a luminescent signal. The signal correlates with the number of viable cells, making the assay well suited for cytotoxicity studies.
Tox21 Assay Protocol Summary: The mixture of HepG2 cell suspension and reagents were dispensed at 600cells/6 ul/well in 1536-well tissue culture treated black solid bottom plates using a Multidrop dispenser. After the assay plates were incubated at a 37 C/5% CO2 incubator for 5 hours, 23 nL of compounds dissolved in DMSO, positive and negative controls was transferred to the assay plate by a pintool work station. The plates were incubated at 37 C for 40 hours. The luminescence intensity were measured at 0h, 8h, 16h, 24h, 32h and 40h time points using ViewLux plate reader during compound treatment.
With `N#Cc1c(Cl)cccc1Cl`, the Potency result was “inactive”.

As to `CCc1cc2c(s1)-n1c(C)nnc1CN=C2c1ccccc1Cl`, the Potency entry is “inactive”.

With `CCCSP(=S)(OCC)Oc1ccc(Cl)cc1Cl` (stereo not given), the Potency result is “inactive”.

With `CCN(CC)C(C)C(=O)c1ccccc1` (stereo not given), the Potency result is “inactive”.

Turning to `CCOC(=O)C(c1c(O)c2ccccc2oc1=O)c1c(O)c2ccccc2oc1=O`, the Potency entry was “inactive”.

As to `OCCBr`, the Potency entry was “inactive”.

For `c1coc(-c2nc3ccccc3[nH]2)c1`, the Potency entry was “inactive”.

As for `Cc1cnc[nH]1`, the Potency result was “inactive”.

Take `CCC(=O)c1ccccc1`: the Potency entry is “inactive”.

As for `CNC(=O)Oc1c(C(C)(C)C)cc(C)cc1C(C)(C)C`, the Potency entry is “inactive”.

As for `C[C@]1(O)CC[C@H]2[C@@H]3CCC4=CC(=O)CC[C@]4(C)[C@@]3(F)[C@@H](O)C[C@@]21C`, the Potency entry is “inactive”.

As for `O=C(N[C@H]1CN2CCC1CC2)c1cc2ccoc2cn1`, the Potency result was “inactive”.

Regarding `O=C1CN2CCOC2(c2ccccc2Cl)c2cc(Cl)ccc2N1` (stereo not given), the Potency result is “inactive”.

In the case of `CN1C(=S)CN=C(c2ccccc2)c2cc(Cl)ccc21`, the Potency result was “inactive”.

Consider `CCOP(=S)(OCC)SCSc1ccc(Cl)cc1`, for which the Potency result is “inactive”.

In the case of `CSc1nc(N=[N+]=[N-])nc(NC(C)C)n1`, the Potency result was “inactive”.

In the case of `C=C(C)CN(CC)c1c([N+](=O)[O-])cc(C(F)(F)F)cc1[N+](=O)[O-]`, the Potency result was “inactive”.

Turning to `CCOC(=O)/C=C(C)/C=C/C[C@@H](C)CCCC(C)C`, the Potency result was “inactive”.

Consider `C[C@]12CC[C@H]3[C@@H](CC=C4C[C@@H](O)CC[C@@]43C)[C@@H]1CC[C@@H]2O`, for which the Potency result is “inactive”.

Consider `NC(=O)c1cc([N+](=O)[O-])cc([N+](=O)[O-])c1`, for which the Potency result is “inactive”.

For `C[C@H]1CCC[C@H](O)CCCCCc2cc(O)cc(O)c2C(=O)O1`, the Potency entry is “inactive”.

Consider `CC(Cl)(Cl)[N+](=O)[O-]`, for which the Potency result was “inactive”.

In the case of `CNC(=O)O/N=C(\C)SC`, the Potency result was “inactive”.

With `Cc1ncsc1CCCl`, the Potency entry is “inactive”.

Turning to `Nc1cc(Cl)ccc1O`, the Potency entry was “inactive”.

Regarding `CCCSC(=O)N(CCC)CCC`, the Potency entry is “inactive”.

As to `CC(C(=O)c1ccccc1)N(C)C` (stereo not given), the Potency entry was “inactive”.

Turning to `O=C(Cc1ccccc1)OCc1ccccc1`, the Potency result is “inactive”.

As to `Nc1cc2c3c(c1)C(c1ccccc1)=N[C@@H](NC(=O)c1cccnc1)C(=O)N3CC2`, the Potency entry was “inactive”.

On to `ClCCCN1CCN(c2cccc(Cl)c2)CC1`, for which the Potency result is “inactive”.

Turning to `CC1(C(=O)Nc2ccc(O)c(Cl)c2Cl)CCCCC1`, the Potency entry was “inactive”.

For the compound `CC1CN1P(=O)(N1CC1C)N1CC1C` (stereo not given), the Potency entry was “inactive”.

For `O=C1OC(CCN2CCCCC2)OC1(c1ccccc1)c1ccccc1` (stereo not given), the Potency result is “inactive”.

Regarding `CCN(Cc1ccc(Cl)nc1)/C(=C/[N+](=O)[O-])NC`, the Potency entry is “inactive”.

Consider `CCCCC(=O)Cl`, for which the Potency entry was “inactive”.

With `CCN(CC)C(=O)[C@@H]1C=C2c3cccc4[nH]cc(c34)C[C@H]2N(C)C1`, the Potency entry was “inactive”.

`O=CNC(N1CCN(C(NC=O)C(Cl)(Cl)Cl)CC1)C(Cl)(Cl)Cl` (stereo not given): the Potency entry is “inactive”.

In the case of `[O]=[Cd]`, the Potency result was “inactive”.

On to `Fc1ccc(C2(Cn3cncn3)OC2c2ccccc2Cl)cc1` (stereo not given), for which the Potency entry was “inactive”.

Regarding `O=[N+]([O-])c1cccc2cccnc12`, the Potency entry was “inactive”.

(Values after PubChem BioAssay (Tox21).)
